Measured values from PubChem BioAssay AID504850 (National Center for Advancing Translational Sciences (NCATS), 2011).
Screen size: about 2,300 compounds; about 1,200 (52%) were called active. Roughly 34% stayed inconclusive and do not appear here. Calls follow the shape of the dose curve; as a rule, active = well fitted inhibition curve with a large enough effect; inconclusive = small, poorly fitted or top-dose-only effect, or effect the other way; inactive = no such curve, though single readings can be large or run the other way. The set was probably picked from earlier hits. The list shows a part of the results.

Test: Confirmation screen for delayed death inhibitors of the malarial parasite plastid, 48 hour incubation; also: nearly all actives have a fitted effect of over 65% in size
Conditions: P. falciparum-infected erythrocytes, luciferase growth; series mostly up to 28.7 µM
From the text: The goal of this screen is to discover new antimalarial compounds that act by inhibiting the development of the apicoplast in the malarial parasite Plasmodium falciparum. The biochemical processes that make this organelle essential for erythrocytic stage parasites are not well understood. However, antibiotics, such as azithromycin and tetracycline, which target the apicoplast translational machinery, have a potent antimalarial effect. […] We have developed a cell-based assay that measures parasite growth based on the expression of an integrated copy of a firefly luciferase reporter. To detect small molecules that cause this "delayed death phenotype, erythrocytes infected with the luciferase-expressing parasites were incubated with compounds for either one or two generations, corresponding to 48 and 96 hours, respectively. Compounds that inhibit parasite growth in the second generation, but not the first, should be enriched in antimalarials that target the apicoplast. Growth inhibition is detected by a decrease in luciferase activity. MLPCN Grant: R21 NS059500 Assay Provider: David Fidock and Eric Ekland, Columbia University Keywords: NIH Roadmap, MLPCN, MLI, MLSMR, qHTS, NCGC, qHTS, malaria, luciferase, viability
Four microliters of culture medium (RPMI 1640 with 0.5% w/v Albumax (GIBCO), 24 mM sodium bicarbonate and 10 ug/mL gentamycin) were dispensed by a Multi-drop Combi into white solid 1536-well plates (Grenier) and 23 nL compound was added by a pin tool. Four microliters of infected erythrocytes (2% hematocrit, 0.1% parasitemia final concentration) in culture medium were dispensed and the plates incubated for 48 hours at 37 C in 5% CO2. Two microliters of luciferase detection reagent was added and luminescence was detected by a ViewLux (PerkinElmer) reader.
Potency is read from the fitted curve at half-maximal effect.

Row | SMILES | Potency
1 | Cc1cc(NC(=O)CSCC(=O)Nc2ccccc2Oc2ccccc2)no1 | 14.1 µM (active)
2 | CC(C)(C)c1cc(C(=O)NNc2cccc(Cl)c2)n(Cc2ccccc2)n1 | 12.6 µM (active)
3 | CC(=O)N1CCc2cc(S(=O)(=O)NCCC(=O)N3CCN(c4ccccn4)CC3)ccc21 | 11.2 µM (active)
4 | COCCn1c(SCC(=O)Nc2ncc(Cl)c(C)c2Cl)nc2ccccc21 | inactive
5 | Cc1oc(=O)c(NC(=O)c2ccc(Cl)cc2)cc1C(=O)c1ccccc1 | inactive
6 | Cc1cccc(OCC(=O)NNc2c3ccccc3nc3ccccc23)c1 | 11.2 µM (active)
7 | Cc1ccc(CNS(=O)(=O)c2ccc(C)s2)cc1 | inactive
8 | O=C(CSc1nc2ccccc2c(=O)n1Cc1ccc(C(=O)NC2CC2)cc1)NCc1ccco1 | 14.1 µM (active)
9 | CCOC(=O)C(CC)(CC)C(=O)/C=C/c1ccc(Br)cc1 | 10 µM (active)
10 | Cc1onc(-c2c(F)cccc2Cl)c1C(=O)N1CCCCC1 | inactive
11 | O=C(Nc1ccccc1C(=O)Nc1ccccc1C(=O)O)c1ccccc1 | inactive
12 | COc1ccc(Cn2c(-c3ccc(Br)cc3)c[n+]3ccccc23)cc1 | 1.26 µM (active)
13 | CCc1nc(SCC(=O)Nc2ccccc2OC)c2c(C)c(C)sc2n1 | 12.6 µM (active)
14 | O=C(NC1CCS(=O)(=O)C1)/C(=C\c1ccc(F)cc1)NC(=O)c1ccccc1 (stereo not drawn) | 15.8 µM (active)
15 | N#Cc1cc(Oc2cccc3cccnc23)c(-n2nnc3ccccc32)cc1C#N | 5.01 µM (active)
16 | CCOc1ccc(CNC(=O)c2cc3oc4ccccc4c3n2C)cc1 | inactive
17 | O=c1cc(CSc2ccc(Cl)cc2)nc(-c2ccccn2)[nH]1 | 5.01 µM (active)
18 | CCCCN(CCCNC(=O)c1ccc(CS(=O)(=O)c2ccc(OC)cc2)o1)Cc1ccccc1 | 12.6 µM (active)
19 | Cc1ccc(C(=O)NCCn2ccc3ccccc32)cc1[N+](=O)[O-] | inactive
20 | COc1ccc(C)c2sc(NC(=O)CCS(=O)(=O)c3ccccc3)nc12 | inactive
21 | O=C(c1ccc([N+](=O)[O-])cc1)n1nc(-c2ccccc2)nc1NCc1ccc(F)cc1 | inactive
22 | O=S1(=O)Nc2c(ccc3cccnc23)-c2ccccc21 | 1.78 µM (active)
23 | COc1ccc(C(C)(C)C)cc1NC(=O)c1[nH]c(C)c(C(C)=O)c1C | 7.94 µM (active)
24 | Cc1ccc(S(=O)(=O)N2CCC(C(=O)Nc3ccc(S(=O)(=O)N4CCCC4)cc3)CC2)cc1C | 14.1 µM (active)

Row | SMILES | Potency
25 | O=C(C[C@H]1C(=O)N(Cc2ccccc2)C[C@@H]1Cc1ccccc1)Nc1ccccc1 | 11.2 µM (active)
26 | NC1=NC[C@H](Cc2ccc(O)cc2)N1CCc1cccc(F)c1 | 7.94 µM (active)
27 | O=C(CCl)c1ccc2c(c1)CCN2C(=O)C1CCCCC1 | 11.2 µM (active)
28 | COc1ccc(CN2CCN(Cc3cc4ccccc4o3)CC2CCO)cc1C (stereo not drawn) | 14.1 µM (active)
29 | CCCN1CCN(C(=O)C2CCN(S(=O)(=O)c3ccc4c(c3)NC(=O)C(C)S4)CC2)CC1 (stereo not drawn) | 12.6 µM (active)
30 | O=S(=O)(c1cccs1)N1CCN(c2ccnc3cc(Cl)ccc23)CC1 | 5.01 µM (active)
31 | COc1ccc(-c2cc(C(=O)N/N=C/c3ccc4c(c3)OCO4)c3ccccc3n2)c(OC)c1 | 7.94 µM (active)
32 | COc1cc(/C=C/C(=O)c2ccc(Cl)s2)cc(OC)c1O | 14.1 µM (active)
33 | Cc1c(Cc2ccccc2)c(=O)oc2cc(OC(C)C(=O)NCC3CCC(C(=O)O)CC3)c(Cl)cc12 (stereo not drawn) | 12.6 µM (active)
34 | Cc1ccc(C)c(-c2cc(C(=O)Nc3nccs3)c3ccccc3n2)c1 | 4.47 µM (active)
35 | Cc1ccc(NC(=O)CSc2cccc3cccnc23)c(C)c1 | inactive
36 | CC(=O)NC[C@@H]1CN(c2ccc(N3CCOCC3)c(F)c2)C(=O)O1 | inactive
37 | O=C(CCN1C(=O)S/C(=C\c2ccccc2)C1=O)NC1CCS(=O)(=O)C1 (stereo not drawn) | inactive
38 | CCCSCCCNC(=O)c1ccccc1NC(=O)C1=CSCCO1 | 12.6 µM (active)
39 | COc1cccc(C(=O)N/N=C(\C)CC(=O)Nc2ccc(N(C)C)cc2)c1 | inactive
40 | COc1ccc(NC(=O)c2cccc(NC(=O)c3ccccc3)c2)c(OC)c1 | 11.2 µM (active)
41 | COc1cccc2sc(NNC(=O)c3nc4ccccc4s3)nc12 | 15.8 µM (active)
42 | CCOC(=O)CSc1nnc(CNc2nc(-c3ccccc3)cs2)n1C | 8.91 µM (active)
43 | CC1CCCCC1NC(=O)/C(C#N)=C/C=C/c1ccccc1[N+](=O)[O-] (stereo not drawn) | 5.01 µM (active)
44 | O=C(CSc1nc2cc([N+](=O)[O-])ccc2n1-c1ccccc1)NCc1ccc2c(c1)OCO2 | 11.2 µM (active)
45 | O=C(c1ccccc1)N1CCCC(c2ccc(Cl)cc2)=N1 | 15.8 µM (active)
46 | COc1ccc(CCN2CCCn3c2nc2c3c(=O)n(Cc3ccccc3F)c(=O)n2C)cc1OC | 5.01 µM (active)
47 | CN(C)S(=O)(=O)N1CCN(c2ccnc3cc(Cl)ccc23)CC1 | 12.6 µM (active)
48 | S=C(Nc1ccccc1Cl)N(Cc1ccccc1)Cc1cccnc1 | 12.6 µM (active)

Row | SMILES | Potency
49 | O=C(CSc1nnc(COc2ccccc2)n1-c1ccccc1)c1cccs1 | 14.1 µM (active)
50 | OC(c1cc(C(F)(F)F)nc2c(Cl)cc(Cl)cc12)C1CCCCN1 (stereo not drawn) | 0.0282 µM (active)
51 | CC(Sc1nc2cc(Cl)ccc2s1)C(=O)Nc1cccc(S(=O)(=O)N2CCOCC2)c1 (stereo not drawn) | 12.6 µM (active)
52 | CC(C)Cc1csc(NC(=O)C(C)C)c1C(=O)O | inactive
53 | Cc1nn(-c2ccccc2)c(N2CCCC2)c1/C=N/NC(=S)Nc1ccccc1F | 12.6 µM (active)
54 | Cc1cc(C(=O)OC(C)C(=O)Nc2nc(-c3ccccc3)cs2)c(C)o1 (stereo not drawn) | inactive
55 | COc1cc(/C=C/C(=O)Nc2cccnc2)cc(OC)c1OC | 14.1 µM (active)
56 | Cc1ccc(C2C3=C(CC(C)(C)CC3=O)N=C3c4ccccc4C(=O)C32)cc1 (stereo not drawn) | 8.91 µM (active)
57 | CC(=O)N1CN(C2CCCC2)Cc2c1sc1c2CCCC1 | 14.1 µM (active)
58 | CN(Cc1ccccc1Cl)C(=O)C1CCC(=O)N(CCc2cccc(F)c2)C1 (stereo not drawn) | 11.2 µM (active)
59 | COc1ccc(/C=C/C(=O)c2ccc([N+](=O)[O-])o2)cc1OC | 11.2 µM (active)
60 | COc1cc(/C=C2\COC/C(=C\c3ccc(O)c(OC)c3)C2=O)ccc1O | 6.31 µM (active)
61 | Cc1cc(=O)oc2c1ccc1oc(/C(=N/O)c3ccccc3)c(C)c12 | 7.94 µM (active)
62 | Cc1cc(C)n(Cc2ccc(C(=O)N/N=C/c3ccc(-c4ccc([N+](=O)[O-])cc4)o3)o2)n1 | 8.91 µM (active)
63 | CCN(CC)CCC[C@H](C)Nc1c2ccc(Cl)cc2nc2ccc(OC)cc12 | 0.178 µM (active)
64 | O=c1c(Cl)cc(Cl)nn1-c1ccccc1 | 12.6 µM (active)
65 | CC(C)N1CCc2c(sc(NC(=S)NC(=O)c3ccccc3)c2C#N)C1 | 10 µM (active)
66 | CC(=O)/C=C/c1ccccc1Oc1c(F)c(F)nc(F)c1F | 10 µM (active)
67 | COc1cccc(S(=O)(=O)NCc2ccc(C(=O)NCc3ccccn3)cc2)c1 | inactive
68 | N=C(N)c1ccc(/C=C/c2ccc(C(=N)N)cc2O)cc1 | 0.708 µM (active)
69 | C=CCNC(=S)N/N=C/c1ccc(-c2cc(Cl)ccc2Cl)o1 | 12.6 µM (active)
70 | Cc1cccc(-n2ccc(=O)c(C(=O)Nc3ccc(S(=O)(=O)N4CCOCC4)cc3)n2)c1 | 11.2 µM (active)
71 | O=C(Nc1ccc(C2=NCCN2)cc1)c1ccc(C(=O)Nc2ccc(C3=NCCN3)cc2)c(Cl)c1 | 0.891 µM (active)
72 | O=C(NC1C=CS(=O)(=O)C1)c1sc2ccccc2c1Cl (stereo not drawn) | 6.31 µM (active)

Row | SMILES | Potency
73 | COc1ccc(-c2cn(-c3ccccc3)c3[n+]2CCS3)cc1 | 3.16 µM (active)
74 | COC(=O)COc1ccc(S(=O)(=O)NCCC2=CCCCC2)cc1Cl | inactive
75 | O=C(COc1ccc(Br)cc1)Nc1cc(S(=O)(=O)N2CCCCC2)ccc1N1CCCCC1 | 5.62 µM (active)
76 | O=C(CCN1CCN(c2ccc(F)cc2)CC1)Nc1ccccc1F | inactive
77 | O=[N+]([O-])c1ccc(C[n+]2cccc3c4ccccc4ccc32)cc1 | 0.398 µM (active)
78 | O=C(/C=C/c1ccc(Cl)c(Cl)c1)NCCCn1ccnc1 | 15.8 µM (active)
79 | O=C(CCCN1C(=O)/C(=C\c2cccs2)SC1=S)Nc1ccc(O)cc1 | 11.2 µM (active)
80 | COc1ccc(Cc2nc3ccc(C(=O)NCCc4ccccn4)cc3o2)cc1OC | 14.1 µM (active)
81 | CCN1CCCC1CNC(=O)c1ccc2c(c1)N(Cc1ccccc1F)C(=O)c1ccccc1S2(=O)=O (stereo not drawn) | 5.01 µM (active)
82 | C[C@H]1[C@@H](OC(=O)CCC(=O)O)OC2OC3(C)CC[C@H]4[C@H](C)CC[C@@H]1[C@@]24OO3 (stereo partly drawn) | 0.0398 µM (active)
83 | COc1cc2c(O)c3c(c(-c4ccc5c(c4)OCO5)c2cc1OC)C(=O)OC3 | 10 µM (active)
84 | CC[C@H]1OC(=O)[C@H](C)[C@@H](O[C@H]2C[C@@](C)(OC)[C@@H](O)[C@H](C)O2)[C@H](C)[C@@H](O[C@@H]2O[C@H](C)C[C@H](N(C)C)[C@H]2O)[C@](C)(O)C[C@@H](C)CN(C)[C@H](C)[C@@H](O)[C@]1(C)O | 14.1 µM (active)
85 | O=S(=O)(c1cnc[nH]1)N1CCN(C(c2ccc(F)cc2)c2ccc(F)cc2)CC1 | 11.2 µM (active)
86 | CCOC(=O)C1CCN(c2c(NCc3ccc(C(=O)NCCC(C)C)cc3)c(=O)c2=O)CC1 | 2.24 µM (active)
87 | Cc1ccc(N(Cc2ccco2)C(=O)c2ccc(N3CCCCC3)c([N+](=O)[O-])c2)cc1 | 11.2 µM (active)
88 | Cc1ccccc1C(=O)Nc1ccc2c(c1)CCCN2C(=O)c1cccs1 | 12.6 µM (active)
89 | COc1ccc(C2c3c(ncn(CCN4CCOCC4)c3=N)Oc3ccc4ccccc4c32)cc1OC (stereo not drawn) | 4.47 µM (active)
90 | COc1cc(/C=C/C(=O)c2ccc(O)cc2)ccc1OCC#N | 12.6 µM (active)
91 | COC(=O)C1C(=O)C2=C(CC1C)NC(C)=C(C(=O)OCCOc1ccccc1)C2c1ccc(C)o1 (stereo not drawn) | 14.1 µM (active)
92 | O=c1c(Cl)c(Cl)cnn1Cc1nnc(-c2ccc(Cl)cc2)o1 | 14.1 µM (active)
93 | CCOC(=O)C(=Cc1ccc(-n2cncn2)cc1)C(=O)OCC | 15.8 µM (active)
